Sampled rows, rich in hits. Any-hit rate of the full collection: about 2.9%.
PAFAH1B2 FP inh – PAFAH1B2 enzyme inhibitors, primary screen, biochemical, fluorescence polarization, human; recombinant PAFAH1B2, FP-rhodamine activity probe; inhibition, % at 3.39 µM; Platelet-activating factor acetylhydrolase IB subunit alpha2 (Homo sapiens), P68402; 1.2% of 340,000 active;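 active = inhibition above the mean of all tested compounds plus 3 SD, cut at about 24% in these data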
PAFAH1B3 FP inh – PAFAH1B3 enzyme inhibitors, primary screen, biochemical, fluorescence polarization, human | Platelet-activating factor acetylhydrolase IB subunit alpha1 (Homo sapiens), Q15102 | recombinant PAFAH1B3, FP-rhodamine probe | 0.28% of 340,000 active | AID 492972, 2010 | inhibition, % at 3.39 µM;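 active = inhibition above the screen-wide average of all tested compounds plus 3 SD, cut at about 25% in these data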
pPAFAH FP inh – pPAFAH enzyme inhibitors, primary screen, biochemical, fluorescence polarization, human. AID 463082, 2010. recombinant pPAFAH, FP-rhodamine probe fluorescence polarization. inhibition, % at 3.39 µM. 1.5% of 330,000 active;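 active = inhibition above the mean inhibition across the screen plus 3 SD, cut at about 25% in these data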;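 also: inhibitors block binding of the rhodamine activity-based probe so polarization drops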
Target sequence (Q13093 whole entry, looked up): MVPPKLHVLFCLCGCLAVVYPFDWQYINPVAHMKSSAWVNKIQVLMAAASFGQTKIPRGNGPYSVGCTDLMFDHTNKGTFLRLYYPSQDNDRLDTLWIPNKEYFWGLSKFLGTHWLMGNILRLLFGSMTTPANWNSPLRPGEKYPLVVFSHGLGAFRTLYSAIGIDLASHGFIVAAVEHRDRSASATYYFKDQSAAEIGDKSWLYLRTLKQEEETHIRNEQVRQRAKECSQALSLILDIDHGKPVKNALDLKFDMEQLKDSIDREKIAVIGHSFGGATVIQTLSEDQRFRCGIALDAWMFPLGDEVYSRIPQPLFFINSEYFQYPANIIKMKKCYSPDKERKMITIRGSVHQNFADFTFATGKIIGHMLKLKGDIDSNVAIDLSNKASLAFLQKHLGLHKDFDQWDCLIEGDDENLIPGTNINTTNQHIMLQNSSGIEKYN
LYPLA1 counter – LYPLA1 inhibitors, primary screen, counter-screen for PME1 inhibitor project, biochemical, fluorescence polarization, FP-Rh probe ABPP. Acyl-protein thioesterase 1 (Homo sapiens), O75608. recombinant LYPLA1. inhibition, % at 5.9 µM. 0.16% of 320,000 active;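 active = inhibition above the mean of all tested compounds plus 3 SD, set per campaign, cut at about 14% in these data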;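 also: inhibitors block serine hydrolase probe labeling of LYPLA1 so polarization falls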
PAFAH2 inh – PAFAH2 enzyme inhibitors, primary screen, biochemical, fluorescence polarization, human. Platelet-activating factor acetylhydrolase 2, cytoplasmic (Homo sapiens), Q99487. recombinant PAFAH2, FP-rhodamine activity probe. inhibition, % at 3.39 µM. 0.99% of 340,000 active;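 active = inhibition above the mean over all tested compounds plus 3 SD, cut at about 30% in these data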;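 also: inhibitors block probe labeling of enzyme so polarization drops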
LYPLA2 counter – LYPLA2 inhibitors, primary screen, counter-screen for PME1 inhibitor project, biochemical, fluorescence polarization, FP-Rh probe ABPP | Acyl-protein thioesterase 2 (Homo sapiens), O95372 | recombinant LYPLA2 | inhibition, % at 5.9 µM | 0.38% of 320,000 active;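 active = inhibition above the screen-wide mean plus 3 SD, limit set per campaign, cut at about 26% in these data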
Hits are given with their value; i = inactive; nt = no result shown.

SMILES | PAFAH1B2 FP inh | PAFAH1B3 FP inh | pPAFAH FP inh | LYPLA1 counter | PAFAH2 inh | LYPLA2 counter
COc1ccc(N2CC(C(=O)Nc3ccncc3)CC2=O)cc1 (stereo unspecified) | i | i | i | i | i | i
CCOc1ccccc1N1CC(O)=C(c2nc3ccccc3s2)C1=N | i | i | 33 | i | i | i
CC(NC(N)=O)C12CC3CC(CC(C3)C1)C2 (stereo unspecified) | 26 | i | i | i | i | i
COc1ccc(NC(=O)CN2CCCCC2)c([N+](=O)[O-])c1 | i | i | i | i | i | i
Fc1cc(Br)ccc1NC(=S)Nc1ccccc1 | i | i | i | i | i | i
Cc1ccccc1OCCCCCn1ccnc1 | i | i | i | i | i | i
O=C1CCCC/C1=C\Nc1ccc(O)cc1 | i | i | 26.1 | i | i | i
Cc1noc(NS(=O)(=O)c2ccc(NC(=O)CC34CC5CC(CC(Br)(C5)C3)C4)cc2)c1C | 33.2 | i | i | i | i | i
Cc1nn(CC(=O)NNC(=S)NCC2CCCO2)c(C)c1Br (stereo unspecified) | i | i | 27.8 | i | i | i
CCn1nc(NS(=O)(=O)c2ccccc2[N+](=O)[O-])c2cc3cccc(C)c3nc21 | i | i | i | i | i | i
O=C(Nc1cc([N+](=O)[O-])ccc1O)c1cccc(C(=O)Nc2cc([N+](=O)[O-])ccc2O)c1 | i | 33.9 | i | i | 33.4 | i
CCOc1ccc(C(=O)N2CCN(c3ccccc3)CC2)cc1OCC | i | i | i | i | i | i
Cc1ccccc1NC(=O)c1ccccn1 | i | i | 27.2 | i | i | i
N#Cc1c(-c2c(Cl)cccc2Cl)noc1/C=C/Nc1ccc(C(=O)O)cc1 | i | i | 24.6 | i | i | i
O=C(c1ccoc1)N1CCCC(N2CCN(c3cccc(C(F)(F)F)c3)CC2)C1 (stereo unspecified) | i | i | i | i | i | i
O=C(CN1C(=O)C2CCCCC2C1=O)OCC(=O)c1ccc(Cl)s1 (stereo unspecified) | i | i | 26 | i | 40 | i
COc1cc(S(=O)(=O)Nc2cccc(C)c2)ccc1NC(=O)c1ccncc1 | i | i | 33 | i | i | i
COc1ccccc1/C=C/C(=O)NC(=S)Nc1ccc(S(=O)(=O)N(C)c2ccccc2)cc1 | i | i | i | i | i | i
c1coc(CSSCc2ccco2)c1 | i | 29.6 | i | i | 49.8 | i
CCCCOC(=O)c1ccc(OC(=O)c2cccnc2)cc1 | i | i | i | i | i | i
Cc1ccccc1NS(=O)(=O)c1ccc(NC(=O)CSCc2ccc(Br)cc2)cc1 | i | i | 26 | i | i | i
COc1ccc(C(=O)c2cnc(C(C)C)n2C)cc1 | i | i | i | i | i | i
O=C(c1ccc([N+](=O)[O-])cc1)N1CCSC1c1ccc(Cl)cc1 (stereo unspecified) | 29.0 | i | i | i | i | i
N#Cc1c(N)nc2c3c(sc(=N)c2c1N)NC(=O)CC3c1c(F)cccc1Cl (stereo unspecified) | i | i | 26.6 | i | i | i
O=C(O)c1ccc2oc(=O)c(S(=O)(=O)c3ccc(F)cc3)cc2c1 | 32 | i | i | i | 45 | i
SMILES | PAFAH1B2 FP inh | PAFAH1B3 FP inh | pPAFAH FP inh | LYPLA1 counter | PAFAH2 inh | LYPLA2 counter
N/C(=N\OC(=O)CCCOc1ccccc1)c1ccccc1 | 29 | i | i | i | i | i
Oc1ccc(N=Nc2ccc3c(c2)OCCO3)c2ncccc12 | i | i | 27.8 | i | i | i
COc1cc(NS(=O)(=O)c2ccc(NC(=O)/C(=C/c3ccccc3Cl)NC(=O)c3ccccc3)cc2)nc(OC)n1 | i | i | i | i | i | i
CCOC(=O)C1=NOC(Cn2cc(C#N)c(=O)n(C)c2=O)C1 (stereo unspecified) | i | i | i | i | i | i
CC1CCN(CCn2c(=S)[nH]c3ccccc3c2=O)CC1 | i | i | i | i | i | i
COc1cc(OC)c(NC(=O)CN(C)S(=O)(=O)c2ccc(-c3ccc(=O)[nH]n3)s2)cc1Cl | i | i | i | i | i | i
Cc1cc(C)cc(N(CC(=O)Nc2ccc(C)cc2Cl)S(=O)(=O)c2c(C)[nH]c(=O)[nH]c2=O)c1 | i | i | i | i | i | i
N#C/C(=C\c1cccs1)c1nc2ccccc2[nH]1 | i | i | i | i | i | i
CC1(C)NC(=O)N(CCCCOc2ccc(Br)cc2Cl)C1=O | 24.2 | i | i | i | i | i
Cc1cccc(NS(=O)(=O)c2ccc3c(c2)CCC(=O)N3)c1 | i | i | 28 | i | i | i
Nc1ccc(CNC(=O)OCC2c3ccccc3-c3ccccc32)cc1 | i | i | i | i | i | i
CCOC(=O)c1ccc(NC(=O)N2CCc3ccccc3C2)cc1 | i | i | i | i | i | i
CN(C)CCNc1ccc(CO)c2oc3ccc(O)cc3c(=O)c12 | i | i | nt | nt | i | nt
Cc1ccc(Sc2ccc(/C=C3/C(=O)NN(c4ccccc4)C3=O)o2)cc1 | 36.0 | i | i | i | i | i
N#Cc1ccc(C(=O)OCC(=O)NC2CCCC2)cc1 | i | i | i | i | i | i
Cc1cccc(NC(=S)NCCSc2ccc(Cl)cc2)c1 | 27.6 | i | i | i | i | i
COc1ccc(C(=O)N2CCCC(CCC(=O)N3CCN(c4ccccn4)CC3)C2)cc1 (stereo unspecified) | i | i | i | i | i | i
O=C1CCC/C1=C/Nc1ccc(Cl)cc1 | i | i | i | i | i | i
CCOC(=O)C1=C(C)N=c2s/c(=C/c3ccco3)c(=O)n2C1c1cccc(OC)c1 (stereo unspecified) | nt | nt | 33 | i | nt | i
O=C(N/N=C/c1ccc(O)cc1O)c1ccc(NC(=O)C2CCCCC2)cc1 | 33 | 37 | i | i | i | i
COc1ccccc1C=NN=C(N)C(N)=NN=Cc1ccccc1OC | i | i | nt | nt | i | nt
Cc1ccc(S(=O)(=O)N2CCCCC2)cc1C(=O)OCC(=O)N1c2ccccc2NC(=O)C1(C)C | 34 | i | i | nt | i | nt
CCc1nc2c(cnn2-c2ccc(F)cc2)c(=O)n1-c1ccc(N2CCC(C)CC2)cc1 | i | i | i | i | i | i
O=S(=O)(Nc1cccc(-c2cn3ccsc3n2)c1)c1ccc(F)cc1 | i | i | 32.2 | i | i | i
Cc1ccc(SC/C(O)=C(\C#N)c2nc3ccccc3s2)cc1 | 28.9 | i | i | i | i | i
COc1ccc(C(=O)NC(=S)NCc2cccnc2)cc1OC | i | i | i | i | i | i
CC(=O)N1CCc2cc(S(=O)(=O)CCC(=O)Nc3c(C)n(C)n(-c4ccccc4)c3=O)ccc21 | i | i | i | i | i | i
C[C@H](OC(=O)N1CCN(C(c2ccccc2)c2ccccc2)CC1)[C@@H]1O[C@@]2(C)CCC[C@H]1O2 | i | i | i | i | i | i
